Data on nine molecules can be found in PubChem BioAssay (NCATS).

Structures are written as SMILES. Results filed as inconclusive are left out. Calls of active or inactive are those of the source. Calls follow the shape of the dose curve; as a rule, active = well fitted inhibition curve with a large enough effect; inconclusive = small, poorly fitted or top-dose-only effect; inactive = flat fitted curve, though single readings scatter.

Assay in all cases: qHTS profiling for inhibitors of Plasmodium falciparum proliferation (AID 504749); also: nearly all actives have a fitted effect of over 60% in size
Details in all cases: P. falciparum in erythrocytes, SYBR Green DNA, 72 h; series mostly up to 28.7 µM
On the technique in general: Quantitative high-throughput screening tests each substance at several concentrations.

One assay concerns ATS189. In outline: (§1)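 Fluorescence of SYBR Green-bound parasite DNA, read at 485/535 nm, served as the growth measure. Infected erythrocytes were cultured with compound 72 h; artemisinin (0.29 uM) and DMSO wells defined the normalization range.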
The test system of another assay is ATS95. In outline:
as §1

Another assay deals with C2A. In outline:
as §1

The subject of another assay is CP203. In outline: as §1
The subject of another assay is CP185. In outline: as §1
For the next assay, the system named is CP191. In outline: as §1
Another assay relates to CP194. Summed up:
as §1

A further assay relates to CP201. Summed up: as §1
For the next assay, the system named is CP211. Summed up:
as §1

A further assay deals with CP192. Summed up: as §1
Potency is read from the fitted curve at half-maximal effect.

Take `O=S(=O)(O)c1cc(O)c2c(N=Nc3ccc(Nc4ccccc4)c4c(S(=O)(=O)O)cccc34)cc(S(=O)(=O)O)cc2c1`: the Potency result in the assay on ATS189, with ATS95, with C2A and in the assay with CP203 was “inactive” throughout.

In the case of `O=C(Nc1ccc(Br)cc1)c1cc(Br)c(Br)s1`, the Potency in the assay on CP203 was 16.9 µM (active).

Turning to `CC(C)N=c1cc2n(-c3ccc(Cl)cc3)c3ccccc3nc-2cc1Nc1ccc(Cl)cc1`, the Potency entry in the assay on ATS189, with ATS95, in the assay on C2A, in the assay on CP185, in the assay with CP191 and in the assay with CP194 was “inactive” in each case. Besides, the Potency result in the assay on CP201, in the assay on CP203 and with CP211 was “inactive” each time.

In the case of `CCN(CC)CCOc1ccc(-c2nc3cc(Cl)ccc3s2)cc1`, the Potency entry in the assay on ATS189, in the assay on CP185, in the assay with CP192, with CP194, in the assay on CP201 and in the assay with CP203 was “inactive” in each case. Further, the Potency result in the assay on CP211 was “inactive”.

Take `CC(=O)Oc1cc(C)c(OC(C)=O)c2ccccc12`: the Potency in the assay on C2A is 11.2 µM (active); with CP192, 10.7 µM (active).

With `IC(I)I`, the Potency result in the assay with ATS189, in the assay with ATS95, with C2A, in the assay with CP185, with CP191 and in the assay on CP194 was “inactive” in each case. Moreover, the Potency result in the assay on CP201, with CP203 and with CP211 was “inactive” in each case.

Turning to `CC(C)=O`, the Potency entry in the assay with ATS189, in the assay on C2A, with CP185, in the assay on CP191, with CP192 and in the assay on CP194 was “inactive” throughout. Besides, the Potency result with CP201, in the assay on CP203 and in the assay on CP211 was “inactive” in each case.

Turning to `CCOC(=O)C1=C(C)NC(C)=C(C(=O)OCC)C1c1ccccc1C=CC(=O)OC(C)(C)C`, the Potency is 10 µM (active) in the assay with ATS95; 11.2 µM (active) with CP185; 8.91 µM (active) in the assay with CP191; 12 µM (active) in the assay with CP192; 15.1 µM (active) with CP194; 19 µM (active) in the assay on CP203. Besides, the Potency with CP211 is 15.1 µM (active). Also, in the assay with C2A, the Potency result is “inactive”.

For `C=C1C(=CC=C2CCC[C@@]3(C)[C@@H]2CC[C@H]3[C@H](C)CCCC(C)C)C[C@@H](O)C[C@@H]1O`, the Potency in the assay with C2A is 10 µM (active); in the assay with CP191, 11.2 µM (active). For the same molecule, the Potency result in the assay with CP192, in the assay with CP194, in the assay on CP201, in the assay on CP203 and with CP211 was “inactive” throughout.
